In all, about 33,000 sequences were measured (“E-score (-0.5 to 0.5)”: median about -8e-05, highest 2% from about 0.23 on). This excerpt belongs to a sample that is enriched for the highest values.
These sequences were tested against T1, Nrg2 (UniProt P38082) (assay: PBM E-score (8-mer binding enrichment) (E-score (-0.5 to 0.5)); higher = stronger / more preferred TF binding). Conditions: protein concentration: 100 nM; construct: GST-full length.
T1 sequence: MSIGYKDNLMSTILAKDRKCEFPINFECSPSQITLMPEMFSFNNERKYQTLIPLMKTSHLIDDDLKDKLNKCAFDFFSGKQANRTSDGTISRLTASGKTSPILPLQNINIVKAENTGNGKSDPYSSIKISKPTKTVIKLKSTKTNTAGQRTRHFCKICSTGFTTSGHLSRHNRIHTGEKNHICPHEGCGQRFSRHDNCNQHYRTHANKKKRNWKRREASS
Method in brief: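 Yeast transcription factors carrying a GST tag, as full-length proteins or DNA-binding domains, were produced by PURExpress in vitro transcription/translation. About 100-200 nM protein was applied to universal all-10-mer Agilent arrays, double-stranded by primer extension on fresh or once-stripped slides. Bound protein was detected with fluorescent anti-GST, and scans were normalised with masliner. The Universal PBM Analysis Suite gave each ungapped eight-base word, pooled with its reverse complement, an E-score, a modified Wilcoxon-Mann-Whitney statistic.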

Row | Sequence | PBM E-score
1 | CAAACCAA | 0.214
2 | CCTATCGC | -0.134
3 | AAGCGATT | -0.0219
4 | CGATCCTA | 0.00763
5 | ACCCTGCC | 0.0806
6 | CCGTTCAG | 0.00062
7 | ATATAGTG | 0.241
8 | CGTATTTA | 0.248
9 | ATAACCCA | -0.0462
10 | ATACTGAG | 0.255
11 | ATGATCTC | 0.087
12 | ATGCAAGC | 0.0922
13 | GTTTGTGA | -0.00935
14 | CATTTCCA | 0.237
15 | GTCATTAA | 0.25
16 | CTCCAACA | 0.0834
17 | CACCCTGC | 0.191
18 | ACTAGCTA | 0.0559
19 | ACCGCGGG | 0.171
20 | CTATCTCC | 0.0511
21 | AGTATGAC | 0.0675
22 | AAGGGGTG | -0.00477
23 | ATGCATCA | 0.229
24 | GTTTGCGA | 0.0803
25 | CCGCCAGA | -0.0239

Row | Sequence | PBM E-score
26 | ACAGCGAT | -0.201
27 | CCATTCAC | 0.0939
28 | AATATAAA | 0.233
29 | ATTATTCG | 0.295
30 | ATAACTAA | 0.0389
31 | CGGCCGAA | 0.0577
32 | CGCCCCAA | 0.261
33 | TCCATCGA | -0.021
34 | CAGGGACG | 0.306
35 | CCTGTATC | 0.233
36 | CGCAAGGC | 0.203
37 | ATGTATTA | -0.041
38 | CTAACTAA | -0.0143
39 | AGGACCCT | 0.369
40 | TGAACAAA | 0.244
41 | AACATAAT | 0.248
42 | CGGAGCAA | 0.0265
43 | AATCGCCA | 0.0545
44 | CGCCGTGC | 0.0708
45 | TCAGCTGA | 0.279
46 | ATAGGGTA | 0.17
47 | AACCTTGC | -0.0724
48 | GGTGAATA | 0.104
49 | CGAGTTAA | 0.264
50 | AAGGGTCC | 0.439

Row | Sequence | PBM E-score
51 | CAGGGCGG | -0.0602
52 | ATCCCATA | -0.0872
53 | GTGGATTA | 0.0668
54 | CAGCCAGG | 0.0441
55 | ACCCCTGA | 0.297
56 | AGCGCGCC | 0.0741
57 | AAATATAT | 0.257
58 | CCCTGGAC | 0.295
59 | CTTGGAAA | 0.0285
60 | GCCTGACA | -0.173
61 | TAAGAACA | 0.26
62 | GTTTACTA | 0.155
63 | CGGGTCCC | -0.125
64 | AGGGGGTC | -0.163
65 | ACACAGGA | -0.0296
66 | GGTCTGAC | 0.0413
67 | ATTTCTCG | 0.285
68 | ATCGGCTC | -0.0282
69 | GGACCCCC | -0.144
70 | CATGGTCC | 0.0356
71 | AAACTATT | -0.0651
72 | GCTGATAC | -0.0795
73 | ATACTGAT | 0.225
74 | AGTAGTTC | 0.207
75 | CTCGCGAC | 0.192

Row | Sequence | PBM E-score
76 | AATGAAGG | 0.0439
77 | AACGTAGG | -0.148
78 | CAAATGCC | -0.0811
79 | AGATTCGA | 0.0269
80 | GCCGAAAA | 0.239
81 | ATGGGTTA | 0.0918
82 | AGTTTCAC | 0.0923
83 | TAGTAAGA | 0.107
84 | AACGACTC | -0.253
85 | TACTGAAA | 0.242
86 | ATAAAAGG | -0.128
87 | GCGCAGAC | 0.0533
88 | AATATATA | 0.0908
89 | ATCCCTTA | 0.0558
90 | CTATTATA | 0.0933
91 | CAATCGAA | 0.258
92 | AGGTAGAT | -0.104
93 | CGCCCGAG | 0.117
94 | ACACGTCC | -0.254
95 | AAGGGATC | 0.135
96 | CTTACCCA | 0.0294
97 | ACCTCAAC | 0.0405
98 | GTCCAGAC | -0.175
99 | AAAACGCC | 0.0808
100 | AAAATGAC | 0.0768

Row | Sequence | PBM E-score
101 | TCTCAACA | 0.0641
102 | AAAGCAGT | 0.201
103 | TAATATGA | 0.0376
104 | GCTCCCAA | -0.0754
105 | ATGGCCCA | -0.0568
106 | AAATGATA | 0.225
107 | CCCTGAAC | 0.282
108 | GCTCTCAA | 0.047
109 | CATCAGGC | -0.00739
110 | CATGGGCA | 0.0918
111 | ATTTATTA | 0.273
112 | AATGGCCA | -0.0344
113 | GTAAGCCA | -0.113
114 | ATCCCTCG | 0.0848
115 | AGGGTGCA | 0.256
116 | ATCCGAAT | 0.251
117 | CCATAGGG | 0.00266
118 | CAGAGACC | -0.212
119 | AAGGGACG | 0.207
120 | CAAGACCG | -0.00525
121 | CGCTTTTA | -0.0218
122 | CGAGGAAA | 0.0442
123 | AAGACAAC | 0.235
124 | ACGAATAG | 0.0297
125 | CGAGTTAC | 0.215

Row | Sequence | PBM E-score
126 | CTGGAATA | 0.193
127 | TAATAATA | 0.0963
128 | GGCGAAGA | -0.0414
129 | CTAAACCC | -0.0134
130 | CGAGACCC | 0.263
131 | CAGTCACA | -0.0678
132 | CGGTCGAC | -0.0395
133 | CCTGACTA | 0.172
134 | ATATGACA | 0.244
135 | ATTAGTGC | 0.23
136 | GACTGAGA | -0.102
137 | AATGAGGG | -0.00097
138 | CGTTAAAC | 0.0981
139 | CGCGCGCC | 0.211
140 | GTATGCGA | 0.136
141 | AGGGTTAC | -0.14
142 | GCCCCTTA | 0.114
143 | GGAAGCAA | -0.0162
144 | AGGGTCGA | 0.262
145 | ACTCGAGC | 0.073
146 | GCCTAAGA | -0.0546
147 | ATGGAATA | 0.235
148 | TCCGTGCA | 0.134
149 | AACATCGG | -0.137
150 | ATCAACCC | 0.297

Row | Sequence | PBM E-score
151 | GGATATTA | 0.147
152 | AGTCCATA | 0.0684
153 | CATGCAAA | 0.246
154 | CATACTAG | 0.248
155 | CCGCGCCC | -0.0342
156 | ACAGAGGA | 0.00257
157 | AGAGCTAC | 0.00658
158 | GGCTTCCA | -0.186
159 | CCCTGAGG | 0.236
160 | AGACAATA | 0.204
161 | GCCCCTGA | 0.292
162 | AACTTATG | -0.0218
163 | AGTGCACG | 0.0226
164 | GCAAGAAC | 0.188
165 | GTTTATTA | 0.194
166 | AAGCAACG | 0.161
167 | CCCTGAAA | 0.305
168 | AGGGTGCG | 0.0103
169 | AACACTAG | 0.152
170 | ACGTGAGA | -0.11
171 | ACTCATGA | 0.143
172 | AGCTCTGG | -0.136
173 | ATGTCCGA | -0.0732
174 | GCCACGGA | -0.0858
175 | ATATCTCA | 0.238

Row | Sequence | PBM E-score
176 | GGTATTTA | 0.0832
177 | AAAATATA | 0.00189
178 | ATTGATAA | 0.0942
179 | ACTTGTCA | 0.0495
180 | ATACTATC | 0.013
181 | ATCTGCGG | 0.229
182 | ACATAAAC | 0.0128
183 | AATTCGCA | 0.229
184 | ACCAACAT | 0.0787
185 | CCGCGCAG | 0.0598
186 | GCAACCTA | 0.0294
187 | ATACAAAA | 0.218
188 | CGCGGGCC | 0.176
189 | AACCTTAA | 0.293
190 | AACAGGGC | 0.283
191 | GTTAGTTA | 0.0784
192 | CATAGCTC | -0.112
193 | ACAGAGAC | 0.00483
194 | CTGGCCGA | -0.163
195 | AATACTGC | 0.068
196 | AGCGGCCT | -0.275
197 | CGCAACTC | 0.147
198 | GGCGCAGA | -0.0307
199 | ATAAACCC | 0.307
200 | AGCGCGTC | -0.0322

Row | Sequence | PBM E-score
201 | AGGCATAT | -0.0234
202 | GATAGAGA | -0.0171
203 | AGCAATAC | 0.12
204 | AACTTTGG | -0.0393
205 | TGATAGCA | 0.14
206 | CAGCAAGC | -0.226
207 | CGGCGCCA | 0.0132
208 | ATGACAAC | 0.239
209 | AGCGCGAC | 0.12
210 | GAAAGAAC | 0.0456
211 | ATCAGTAA | 0.0691
212 | GAGACGAA | -0.0342
213 | AATATTCG | 0.177
214 | AGGTTTCC | -0.0376
215 | ACCCTGAA | 0.319
216 | GCCTGGTA | 0.0618
217 | CGTCGCCC | -0.282
218 | GTTATTAA | 0.182
219 | AGCAGTGC | -0.287
220 | CGTGTCCC | -0.104
221 | ACAACGGT | -0.0246
222 | GGACAAAA | 0.159
223 | ATAGTAAT | 0.234
